According to PubChem BioAssay:
For part of these data: Entries with a potency or affinity are not part of this list. The source made the active and inactive calls.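 Rule for the calls, unless noted: active = hit in primary screen, with calcium signal over 5 SD above buffer well mean in both duplicates; inactive = the rest.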

What was measured:
[1] = tested on: TRPC4 beta (transient receptor potential cation channel C4), mouse; assay: TRPC4 cation channel opening, retest – cell-based, Fluo4 calcium, HEK293 TRPC4beta/mu-opioid, duplicates, 10 µM, confirmation (AID 2426;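 active = fluorescence ratio normalized to control raised more than 50% in primary screen plus both repeat runs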;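 for activation: percent rise of integrated ratio over buffer wells lacking compound which define 0%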); settings: Fluo4 calcium fluorescence, at 10 µM; active compounds read high
[2] = tested on: transient receptor potential cation channel C4 beta (TRPC4), mouse; assay: TRPC4 cation channel opening, second retest – cell-based, second round, Fluo4, HEK293 TRPC4beta/mu-opioid, 1 µM, confirmation (AID 2461;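 active = primary screen active and over 50% activation in each of two duplicate runs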;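 for activation: 0% = wells without test compound as baseline of integrated fluorescence ratio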); settings: Fluo4 calcium fluorescence, at 1 µM; active compounds read high
[3] = tested on: TRPC4 (transient receptor potential cation channel C4 beta), mouse; assay: potentiation of DAMGO EC20 TRPC4 response – cell-based, second round, Fluo-4, HEK293 TRPC4beta/mu-opioid, 1 µM, confirmation (AID 2554;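 active = primary screen hit whose fluorescence ratio, in both repeats, exceeds the weak agonist control mean by 3 SD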); settings: DAMGO EC20, Fluo-4 calcium flux, at 1 µM; active compounds read high
[4] = tested on: TRPC4 beta (transient receptor potential cation channel C4), mouse; assay: potentiation of DAMGO EC20 TRPC4 response – cell-based, Fluo-4, HEK293 TRPC4beta/mu-opioid, confirmation (AID 2555;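 active = primary screen hit whose calcium fluorescence ratio, in both repeats, exceeds the weak agonist control mean by 3 SD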); settings: DAMGO EC20, Fluo-4 calcium flux, at 10 µM; active compounds read high
[5] = target: Short transient receptor potential channel 4 (Mus musculus) (UniProt Q9QUQ5); assay: blockers of DAMGO-evoked TRPC4 calcium flux – cell-based, Fluo4, HEK293 TRPC4beta/mu-opioid, confirmation (AID 2636;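 active = calcium signal cut by more than 3 SD below the full-agonist control yet still positive, in both repeats and the earlier primary screen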); settings: at 10 µM; active compounds read high
[6] = target: Short transient receptor potential channel 4 (Mus musculus) (UniProt Q9QUQ5); assay: blockers of DAMGO-evoked TRPC4 calcium flux – cell-based, second round, Fluo4, HEK293 TRPC4beta/mu-opioid, 1 µM, confirmation (AID 2637;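 active = calcium signal ratio cut to more than 3 SD under the fully stimulated control mean yet still positive, in both repeats and the primary screen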); settings: at 1 µM; active compounds read high
[7] = target: Short transient receptor potential channel 4 (Mus musculus) (UniProt Q9QUQ5); assay: potentiation of DAMGO-evoked TRPC4 calcium signal – cell-based, HEK293 TRPC4/mu-opioid, Fluo-4 calcium, EC20 DAMGO, dose response (AID 434941;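 active = earlier screen potentiator hit that boosts the TRPC4 ion channel at some dose, with a dose response; inactive = no potentiation, no dose response, or not a prior hit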;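 note: calcium entry triggered by an EC20 dose of DAMGO at the co-expressed mu-opioid receptor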)
[8] = target: Short transient receptor potential channel 4 (Mus musculus) (UniProt Q9QUQ5); assay: block of DAMGO-driven TRPC4 calcium entry – cell-based, HEK293 TRPC4/mu-opioid, Fluo-4 calcium, dose response (AID 434942;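 active = primary screen inhibitor hit that blocks the TRPC4 channel at some tested dose, yielding a dose curve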)
[9] = target: Short transient receptor potential channel 6 (Mus musculus) (UniProt Q61143); assay: TRPC6 blockade by TRPC4 inhibitor hits – cell-based, HEK293, membrane potential dye, duplicate, selectivity assay for TRPC4 inhibitor project, confirmation (AID 434948;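 active = active in primary screen and both duplicates, each dropping signal beyond three positive-control SD with fluorescence still positive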); settings: HEK293 TRPC6, membrane potential dye fluorescence, at 10 µM, stimulated with maximal-effect acetylcholine; active compounds read high
[10] = target: Short transient receptor potential channel 6 (Mus musculus) (UniProt Q61143); assay: TRPC6 opening by TRPC4 activator hits – cell-based, HEK293, membrane potential dye, duplicate, selectivity assay for TRPC4 activator project, confirmation (AID 434950;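 active = membrane potential signal rise above negative control mean plus 3 SD in both duplicates, also active in the earlier TRPC4 screen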;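 for activation: 0% = buffer only wells and 100% = acetylcholine maximal-effect wells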); settings: HEK293 TRPC6, membrane potential fluorescence, at 10 µM; activation: active compounds read high; outcome: activation
[11] = target: Short transient receptor potential channel 6 (Mus musculus) (UniProt Q61143); assay: positive modulators of mouse TRPC6 channel – HEK293 cells, membrane potential dye, duplicate, selectivity assay for TRPC4 potentiator project, confirmation (AID 434952;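 active = compound raising the membrane signal above positive-control mean plus 3 SD in both repeats, and a primary screen hit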); settings: HEK293 TRPC6, membrane potential dye fluorescence, at 10 µM, maximal acetylcholine added after compound; active compounds read high
[12] = target: Short transient receptor potential channel 4 (Mus musculus) (UniProt Q9QUQ5); assay: calcium flux activators in TRPC4/5HT1a cells, counter-screen for TRPC4 activator project, cell-based, second counter screen, HEK293 TRPC4/5HT1a, Fluo-4 (AID 434977;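 active = calcium signal rise above buffer-control mean plus 5 SD in both duplicates, and also a hit in the primary screen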;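 for activation: plate controls were assay buffer for no effect and maximal serotonin response for full effect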); settings: Fluo-4 calcium flux, at 10 µM; active compounds read high
[13] = serotonin-gated TRPC4 signal block – cell-based, second counter screen, HEK293 TRPC4/5HT1a, Fluo-4, counter-screen for TRPC4 inhibitor project, confirmation (AID 434978;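 active = primary screen active whose calcium signal fell more than 3 SD beyond the full-serotonin control mean in both duplicate plates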;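 note: serotonin given first at submaximal then at maximal dose after compound preincubation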); settings: Fluo-4 calcium flux, at 10 µM, serotonin added to trigger calcium flux; active compounds read high
[14] = tested on: TRPC4 (mouse), co-expressed with 5HT1a in HEK293; assay: enhancement of serotonin-evoked TRPC4 response – cell-based, second counter screen, HEK293 TRPC4/5HT1a, Fluo-4, counter-screen for TRPC4 potentiator project, confirmation (AID 434979;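 active = signal rise over 3 SD above mean of control wells given weak agonist, in both repeats and first screen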); settings: Fluo-4 calcium flux, at 10 µM, serotonin added at its EC20 dose; active compounds read high
[15] = nonspecific calcium rise without TRPC4 – cell-based, HEK293 mu-opioid receptor line, counter-screen for TRPC4 activator project, confirmation (AID 449723); settings: HEK293 mu-opioid cells, Fluo-4 calcium fluorescence, at 10 µM; active compounds read high;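 note: counter screen cells carry the mu-opioid receptor alone and lack TRPC4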
[16] = nonspecific potentiation of DAMGO calcium response – cell-based, HEK293 mu-opioid receptor line, counter-screen for TRPC4 allosteric potentiator project, confirmation (AID 449724;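 active = calcium signal rise more than 3 SD above the low-dose agonist control mean, in both duplicate plates and the primary screen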); settings: HEK293 mu-opioid receptor cells, Fluo-4 calcium flux, at 10 µM, compound added before EC20 DAMGO stimulus; active compounds read high

Chain of Short transient receptor potential channel 4 (Mus musculus) (Q9QUQ5 whole entry, looked up): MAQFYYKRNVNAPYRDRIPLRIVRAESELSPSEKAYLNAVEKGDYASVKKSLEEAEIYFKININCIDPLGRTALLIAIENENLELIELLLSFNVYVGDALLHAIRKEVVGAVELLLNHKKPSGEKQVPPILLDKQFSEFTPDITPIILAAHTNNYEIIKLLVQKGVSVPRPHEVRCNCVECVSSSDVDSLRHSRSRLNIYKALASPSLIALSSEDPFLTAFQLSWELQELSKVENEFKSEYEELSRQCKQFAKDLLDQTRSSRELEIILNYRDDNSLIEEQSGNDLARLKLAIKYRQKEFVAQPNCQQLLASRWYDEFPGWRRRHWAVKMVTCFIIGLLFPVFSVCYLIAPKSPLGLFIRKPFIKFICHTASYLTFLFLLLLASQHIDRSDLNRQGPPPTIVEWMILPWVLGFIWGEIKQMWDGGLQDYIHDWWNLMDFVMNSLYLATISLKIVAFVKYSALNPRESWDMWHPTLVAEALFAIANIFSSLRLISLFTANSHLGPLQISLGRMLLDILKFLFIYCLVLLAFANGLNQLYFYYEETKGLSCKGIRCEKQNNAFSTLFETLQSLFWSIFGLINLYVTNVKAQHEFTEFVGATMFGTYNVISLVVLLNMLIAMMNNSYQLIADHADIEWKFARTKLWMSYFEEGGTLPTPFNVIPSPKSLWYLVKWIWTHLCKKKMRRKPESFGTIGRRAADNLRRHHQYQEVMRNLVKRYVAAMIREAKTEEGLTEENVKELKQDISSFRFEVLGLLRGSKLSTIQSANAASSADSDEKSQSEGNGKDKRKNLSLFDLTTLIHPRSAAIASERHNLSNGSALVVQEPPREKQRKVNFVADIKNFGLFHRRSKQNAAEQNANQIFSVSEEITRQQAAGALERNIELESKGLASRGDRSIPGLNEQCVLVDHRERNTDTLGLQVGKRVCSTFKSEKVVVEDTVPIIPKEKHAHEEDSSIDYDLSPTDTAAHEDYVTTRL
Chain of Short transient receptor potential channel 6 (Mus musculus) (Q61143 whole entry, looked up): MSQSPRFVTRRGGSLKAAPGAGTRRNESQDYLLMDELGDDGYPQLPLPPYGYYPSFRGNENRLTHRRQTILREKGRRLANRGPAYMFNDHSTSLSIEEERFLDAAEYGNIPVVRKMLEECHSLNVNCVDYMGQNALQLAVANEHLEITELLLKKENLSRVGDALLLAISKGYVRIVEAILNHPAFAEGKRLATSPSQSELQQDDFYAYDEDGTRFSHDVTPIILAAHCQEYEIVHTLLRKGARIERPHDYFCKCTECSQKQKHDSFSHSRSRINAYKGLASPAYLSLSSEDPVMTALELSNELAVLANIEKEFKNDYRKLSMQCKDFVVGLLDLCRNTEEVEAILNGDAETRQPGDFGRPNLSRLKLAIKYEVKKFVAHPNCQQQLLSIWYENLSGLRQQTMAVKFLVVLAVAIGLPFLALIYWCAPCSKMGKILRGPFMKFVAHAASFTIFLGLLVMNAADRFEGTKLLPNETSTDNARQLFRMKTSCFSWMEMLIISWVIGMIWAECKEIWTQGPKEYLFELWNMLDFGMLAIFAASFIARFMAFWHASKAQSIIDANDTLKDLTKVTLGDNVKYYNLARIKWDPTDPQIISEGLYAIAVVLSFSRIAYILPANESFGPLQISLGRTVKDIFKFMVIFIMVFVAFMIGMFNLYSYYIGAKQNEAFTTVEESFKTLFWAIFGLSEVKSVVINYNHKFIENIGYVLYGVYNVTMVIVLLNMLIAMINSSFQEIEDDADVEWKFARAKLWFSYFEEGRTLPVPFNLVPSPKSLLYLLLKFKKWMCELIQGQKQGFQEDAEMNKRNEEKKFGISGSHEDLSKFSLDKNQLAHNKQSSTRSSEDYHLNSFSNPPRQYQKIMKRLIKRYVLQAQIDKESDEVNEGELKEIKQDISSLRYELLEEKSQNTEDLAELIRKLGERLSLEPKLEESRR

CN1CCC(=O)N([C@H](CSc2ccc(Br)cc2)Cc2ccccc2)CC1
inactive: outcome [1] | outcome [2] | outcome [3] | outcome [4] | outcome [5] | outcome [6] | outcome [7] | outcome [8] | outcome [9] | outcome [11] | outcome [12] | outcome [13] | outcome [14] | outcome [15] | outcome [16]
active: activation [10] 33%

O=C(Nc1ccc(Cl)cc1)N1CCC(c2nc(-c3cccs3)no2)CC1
active: activation [1] 158% | activation [12] 46.6%
inactive: outcome [2] | outcome [3] | outcome [4] | outcome [5] | outcome [6] | outcome [7] | outcome [8] | outcome [9] | outcome [10] | outcome [11] | outcome [13] | outcome [14] | outcome [15] | outcome [16]

Cc1noc(C)c1S(=O)(=O)N1CCC(C(=O)NCCCN2CC(C)CC(C)C2)CC1 (stereo not given)
active: activation [1] 99% | activation [2] 75% | activation [12] 28.5%
inactive: outcome [3] | outcome [4] | outcome [5] | outcome [6] | outcome [7] | outcome [8] | outcome [9] | outcome [10] | outcome [11] | outcome [13] | outcome [14] | outcome [15] | outcome [16]

NCCCNC(=O)c1cc2ccccc2[nH]1
inactive: outcome [2] | outcome [3] | outcome [4] | outcome [5] | outcome [6] | outcome [7] | outcome [8] | outcome [9] | outcome [10] | outcome [11] | outcome [13] | outcome [14] | outcome [15] | outcome [16]
active: activation [1] 220% | activation [12] 6.83%

COc1ccc(-c2nn(-c3ccccc3C)cc2CNC(C)c2cn(C)nc2C)cc1F (stereo not given)
active: activation [1] 206% | activation [2] 74% | activation [10] 31%
inactive: outcome [3] | outcome [4] | outcome [5] | outcome [6] | outcome [7] | outcome [8] | outcome [9] | outcome [11] | outcome [12] | outcome [13] | outcome [14] | outcome [15] | outcome [16]

CCOC(=O)C1(CCCc2ccccc2)CCN(Cc2cnn(C)c2)CC1
inactive: outcome [2] | outcome [3] | outcome [4] | outcome [5] | outcome [6] | outcome [7] | outcome [8] | outcome [9] | outcome [11] | outcome [12] | outcome [13] | outcome [14] | outcome [15] | outcome [16]
active: activation [1] 92% | activation [10] 69%

Cc1cccc(NC(=S)NCC(c2ccccc2)N(C)C)c1 (stereo not given)
active: activation [1] 176% | activation [2] 152% | activation [10] 39.5%
inactive: outcome [3] | outcome [4] | outcome [5] | outcome [6] | outcome [7] | outcome [8] | outcome [9] | outcome [11] | outcome [12] | outcome [13] | outcome [14] | outcome [15] | outcome [16]

CCCN1CCN(C(=O)Cn2c(=O)oc3cc(S(=O)(=O)NCc4ccccc4)ccc32)CC1
active: activation [1] 168% | activation [12] 26.3%
inactive: outcome [2] | outcome [3] | outcome [4] | outcome [5] | outcome [6] | outcome [7] | outcome [8] | outcome [9] | outcome [10] | outcome [11] | outcome [13] | outcome [14] | outcome [15] | outcome [16]

CN(C)C(CNC(=O)c1ccc2nc[nH]c2c1)c1ccccc1 (stereo not given)
active: activation [1] 145%
inactive: outcome [2] | outcome [3] | outcome [4] | outcome [5] | outcome [6] | outcome [7] | outcome [8] | outcome [9] | outcome [10] | outcome [11] | outcome [12] | outcome [13] | outcome [14] | outcome [15] | outcome [16]

Cc1ccc(C)c(NC(=S)NCC(c2ccccc2)N(C)C)c1 (stereo not given)
inactive: outcome [3] | outcome [4] | outcome [5] | outcome [6] | outcome [7] | outcome [8] | outcome [9] | outcome [11] | outcome [13] | outcome [14] | outcome [15] | outcome [16]
active: activation [1] 260% | activation [2] 127% | activation [10] 49% | activation [12] 93.2%

Cc1ccccc1NC(=S)NCC(c1cccnc1)N(C)C (stereo not given)
inactive: outcome [3] | outcome [4] | outcome [5] | outcome [6] | outcome [7] | outcome [8] | outcome [9] | outcome [11] | outcome [12] | outcome [13] | outcome [14] | outcome [15] | outcome [16]
active: activation [1] 112% | activation [2] 111% | activation [10] 32%

COc1ccc(C(CNc2nc(-c3cccnc3)nc3ccccc23)N(C)C)cc1 (stereo not given)
active: activation [1] 235% | activation [2] 84% | activation [12] 18%
inactive: outcome [3] | outcome [4] | outcome [5] | outcome [6] | outcome [7] | outcome [8] | outcome [9] | outcome [10] | outcome [11] | outcome [13] | outcome [14] | outcome [15] | outcome [16]

CCOC(=O)C1(Cc2ccccc2)CCN(Cc2cccn2-c2cccnc2)CC1
active: activation [1] 55% | activation [10] 89%
inactive: outcome [2] | outcome [3] | outcome [4] | outcome [5] | outcome [6] | outcome [7] | outcome [8] | outcome [9] | outcome [11] | outcome [12] | outcome [13] | outcome [14] | outcome [15] | outcome [16]

CC1CC(C)CN(CCCNC(=O)c2csc3c2CCCCC3)C1 (stereo not given)
active: activation [1] 128% | activation [10] 87.5% | activation [12] 7.01%
inactive: outcome [2] | outcome [3] | outcome [4] | outcome [5] | outcome [6] | outcome [7] | outcome [8] | outcome [9] | outcome [11] | outcome [13] | outcome [14] | outcome [15] | outcome [16]

O=C1/C(=C\c2cc([N+](=O)[O-])ccc2O)SC(=S)N1Cc1ccc(Cl)cc1
inactive: outcome [2] | outcome [3] | outcome [5] | outcome [6] | outcome [7] | outcome [8] | outcome [9] | outcome [13]
active: activation [1] 147% | potentiation [4] 21% | activation [10] 529% | potentiation, percent of control [11] 192% | activation [12] 147% | potentiation [14] 21% | activation [15] 158% | activation [16] 5450%
